PubChem BioAssay

Assay: superoxide lowering in aged yeast cells, pilot screen, validation compound set (AID 2706);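 also: yeast exposed to compound for one week at 30 degrees C before staining; 100% = mean of all compound wells on the same plate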
Conditions: S. cerevisiae aging, superoxide DHE fluorescence; at 10 µM; stronger effect = lower value;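 active = superoxide response below 65% of plate, a cut near 3 SD across the whole screen; inactive = the rest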

Superoxide response (% of plate), inactive:
COc1cc(C2NCCc3c2[nH]c2ccccc32)ccc1OC(C)C (stereo not given) 95.7%
O=C(CSCc1ccccc1)NCCCN1CCOCC1 114%
O=C(N1CCCCC1)C1(c2ccccc2)CCOCC1 92.5%
CCCC(=O)O[C@]1(C(=O)COC(C)=O)CC[C@H]2[C@@H]3C[C@H](F)C4=CC(=O)C=C[C@]4(C)[C@@]3(F)[C@@H](O)C[C@@]21C 112%
O=c1ccc2c(o1)/C(=C/C=C(Cl)Cl)CCC2 101%
COc1cc(Cc2cnc(N)nc2N)cc(OC)c1OC 106%
O=C(CC(NC(=O)OCc1ccccc1)C(=O)O)OCc1ccccc1 (stereo not given) 94.6%
O=c1c(-c2ccccc2)c(O)c2cccc3c2n1CCC3 108%
O=C(O)C1CCN(C(=O)COc2ccc3c4c(c(=O)oc3c2)CCC4)CC1 105%
CCOC(=O)c1cccc(P(C)(C)=O)c1 109%
O=C(O)c1cc2cc(F)ccc2[nH]1 113%
O=C(O)c1ccccc1C(=O)OCCCCOC(=O)c1ccccc1C(=O)O 88%
Cn1nc(-c2ccc(Cl)cc2)nc2c(=O)n(C)c(=O)nc1-2 79.2%
O=c1[nH]c(=O)n([C@H]2C[C@H](O)[C@@H](CO)O2)cc1C(F)(F)F 108%
COc1ccc(-c2cc(C(=O)N3CCOCC3)c3cc(C)ccc3n2)cc1 92%
Cc1ccc2c(c1)c1c3n2CCCN(Cc2ccccc2)C3CCC1 (stereo not given) 81.8%
CCCCCCCC(=O)OCC(O)CO (stereo not given) 110%
S=C(c1ccc2c(c1)OCO2)N1CCCCC1 91%
COc1cc2cc(C)nc(Cc3cccc4ccccc34)c2cc1OC 95.6%
CCn1cc(C(=O)O)c(=O)c2ccc(C)nc21 99.5%
c1coc(-c2nnc3n2C2(CCCC2)Cc2ccccc2-3)c1 91.6%
COc1ccc(Cc2noc(CN(C)CCN3CCc4ccccc4C3)n2)cc1OC 95%
CC1(C)c2ccccc2N2CC(=O)NC21/C=C/c1ccco1 (stereo not given) 109%
CC12CC(c3ccccc3O1)C(C(=O)N1CCOCC1)C(=O)N2 (stereo not given) 107%
O=C1CC(c2ccc(OCCCCCOc3ccc(C4CC(=O)NC4=O)cc3)cc2)C(=O)N1 (stereo not given) 95%
O=c1[nH]c(=O)n(C2CCCO2)cc1F (stereo not given) 96.1%
NC(N)=NC(=O)Cc1c(Cl)cccc1Cl 109%
CCOC(=O)Cn1c(C)cc(=O)c2ccccc21 103%
Cc1ccc(C(=O)Nc2ccccc2C(=O)NC(C(=O)O)C(C)C)cc1 (stereo not given) 116%
Cc1cc(O)c2/c(=N\N)c(-c3csc(C)n3)coc2c1 102%
O=C(CN1C(=O)/C(=C/c2cccc(Br)c2)SC1=S)Nc1cccnc1 102%
COc1ccc2[nH]c(CN3CCN(CC(C)C)C(CCO)C3)c(C)c2c1 (stereo not given) 95.8%
CC[N+](C)(C)c1cccc(O)c1 90.1%
COc1cccc2c(=O)c(C/C=C(/C)Cl)c(C)[nH]c12 107%
O=C(N/N=C/c1ccc([N+](=O)[O-])o1)c1ccc(O)cc1 136%
CC(=O)N1CCn2c3c(c4cc(C)ccc42)CCCC31 (stereo not given) 122%
Cc1ccc(CN2CCN(CCCc3ccccc3)CC2CCO)cc1 (stereo not given) 106%
CCC(C(=O)Nc1ccc2c(c1)OCCO2)c1ccccc1 (stereo not given) 96.9%
CN(C)CCC=C1c2ccccc2CCc2ccccc21 101%
CN(C)c1ccc(CNCCC(Cc2ccccc2)c2ccco2)cc1 (stereo not given) 92.3%
